Only some compounds are listed: those with a hit (about 2.2% of all), similar ones and a draw of the others.
rat GALR2 agon: activates the rat galanin receptor 2 | activation, % at 10 µM | cell-based GALR2 agonist screen | AID 833 | 0.5% of 16,000 active | O08726; in the data active means activation above about 15%
S1P1 ag: activates the human S1P1 receptor. AID 1044. 1.5% of 16,000 active. activation, % at 4.5 µM. S1P1 agonist cell-based reporter assay. P21453; in the data active means activation above about 80%
Target sequence (P21453 whole entry, looked up): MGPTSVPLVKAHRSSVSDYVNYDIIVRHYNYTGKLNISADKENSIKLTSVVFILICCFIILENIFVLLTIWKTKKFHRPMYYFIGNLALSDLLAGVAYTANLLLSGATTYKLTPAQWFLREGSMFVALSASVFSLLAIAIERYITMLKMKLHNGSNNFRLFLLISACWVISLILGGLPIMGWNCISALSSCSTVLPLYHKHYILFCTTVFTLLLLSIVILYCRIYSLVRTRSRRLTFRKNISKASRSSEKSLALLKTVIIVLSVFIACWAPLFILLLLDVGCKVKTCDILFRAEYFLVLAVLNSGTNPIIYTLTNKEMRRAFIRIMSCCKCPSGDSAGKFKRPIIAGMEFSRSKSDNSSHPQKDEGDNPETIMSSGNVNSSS
Of the large screens only hits and unclear results are named; the others gave an inactive call.

CCOC(=O)Cc1nn(Cc2nc(-c3ccc([N+](=O)[O-])cc3)cs2)c(=O)c2ccccc12	none
Cn1ccc(-c2cccc([N+](=O)[O-])c2)n1	none
Cc1c(C)c(C)c(C(=O)c2ccccc2C(=O)NN)c(C)c1C	S1P1 ag 81
CCOC(=S)NC(C)(C)C	none
O=C(O)Cc1csc2ccccc12	none
O=C1/C(=C/c2cccs2)CC/C1=C\c1cccs1	S1P1 ag 81
CSC(=NC#N)N1CCN(c2c([N+](=O)[O-])cc(C(F)(F)F)cc2[N+](=O)[O-])CC1	none
FC(F)(F)c1cc(-c2cccs2)nc2cc(-c3cccs3)nn12	rat GALR2 agon 30
COc1ccc(CC(C)=C(C#N)C#N)cc1OC	none
Cc1nc(-c2ccccc2)sc1C(=O)O/N=C(\N)c1ccc([N+](=O)[O-])o1	none
FC(F)(F)c1cc(-c2ccc(-c3ccn[nH]3)o2)cc(C(F)(F)F)c1	S1P1 ag 102
Cc1ccc(Sc2ncccc2-c2nnc(C3CC3)o2)cc1	none
COc1cc(C=N/C(C#N)=C(/C#N)NCC(C)(C)C)cc(Br)c1O	none
O=[N+]([O-])c1ccc(-c2ccc(/C=N/Nc3ccccc3)o2)cc1	S1P1 ag 82
S=C(N/N=C/c1ccco1)NC1CC2CCC1C2 (stereo unspecified)	none
O=C(Nc1ccccc1)OCc1cc(-c2ccccc2)c(C(F)(F)F)s1	S1P1 ag 94
Cn1nc(-c2ccccc2)c(O)c(N=Nc2ccccc2)c1=O	none
Cc1ccc(COc2ncnc3cc(Cl)ccc23)cc1	rat GALR2 agon 46
O=C(Oc1cccc2c1C(=O)C=CC2=O)c1ccccc1	S1P1 ag 102
N#Cc1ccc(N2CCOCC2)c([N+](=O)[O-])c1	none
CSc1sc(C(=O)O)cc1S(=O)(=O)C(C)C	none
Cc1ccc(S(=O)(=O)NC(=O)N(C)CCc2ccccn2)cc1	none
CCn1c2ccccc2c2cc(N3C(=O)C=CC3=O)ccc21	S1P1 ag 110
COc1ccccc1C1CCN(c2ccc(CO)cc2[N+](=O)[O-])CC1	S1P1 ag 92
CC(C)N(Cc1ccccc1)S(=O)(=O)c1ccc2c(c1)CCO2	none
CC(=O)/C(=C\N(C)C)SCc1ccccc1C	S1P1 ag 97
CN(CCc1ccccn1)C(=O)c1nccnc1C(=O)O	S1P1 ag 94
COc1cc(NC(=O)c2cc(OC)c(OC)c(OC)c2)c(OC)cc1Cl	none
O=C(NNC(=O)Nc1ccc(OC(F)(F)F)cc1)Nc1ccc(OC(F)(F)F)cc1	none
N#C/C(=C\c1ccc(O)cc1)C(N)=O	none
COc1ccc(-n2c(-c3cccs3)n[nH]c2=S)cc1	none
N#C/C(=C\c1cc(C#Cc2ccccc2)cs1)C(=O)c1ccco1	none
O=S(=O)(Nc1cc(C(F)(F)F)cc(C(F)(F)F)c1)c1cccc2nsnc12	S1P1 ag 89
COc1ccc(NC(=O)c2cc(F)c(N(C)C)c(F)c2)cc1	none
FC(F)(F)c1cc(-c2ccc(Cl)cc2)nc2cc(-c3ccccc3)nn12	none
NNC(=O)CNS(=O)(=O)c1cccc2nsnc12	none
O=S(=O)(Nc1ccc(F)c(Cl)c1)c1cc(Br)c(Br)s1	S1P1 ag 90
Oc1c(Cl)cc(Cl)cc1C1Nc2cc(Cl)c(C(F)(F)F)cc2N1 (stereo unspecified)	S1P1 ag 106
Cc1noc(C)c1S(=O)(=O)N1CCCN(c2ccc(C(F)(F)F)cn2)CC1	none
Cc1cc(S(=O)(=O)Cc2ccc(NC(=O)C(Cl)(Cl)Cl)cc2)c(C)cc1Cl	rat GALR2 agon 16
CC(C)=NN/C(N)=N/C(=S)Nc1ccccc1	none
COC(=O)/C(=C\N(C)C)S(=O)(=O)c1cc(C)c(Cl)cc1C	none
COc1ccc(N=Nc2ccc(OC)c(OC)c2)cc1OC	S1P1 ag 93
NNC(=O)c1ccccc1-n1cccc1	none
CSc1sc(C(=O)NCC2CC2)cc1S(=O)(=O)C(C)C	rat GALR2 agon 17
C/C(=N\O)c1ccc2c(c1)C(C)(C)CCC2(C)C	none
N#CCCN(CCCN1CCOCC1)C(=S)Nc1ccc(Cl)cc1	none
O=[N+]([O-])c1cc(C(F)(F)F)cc([N+](=O)[O-])c1O/N=C1\CSCc2ccccc21	rat GALR2 agon 40
Cc1cc(-c2noc(-c3ccccc3)n2)no1	none
O=S(=O)(c1cc(Br)c(Br)s1)N1CCCCC1	none
S=C(NNc1c(Cl)cncc1Cl)Nc1ccc(Cl)cc1Cl	S1P1 ag 119
COc1ccc(OC)c(/C=C(\C#N)C(N)=O)c1	S1P1 ag 92
Cc1cc(CN2CCS(=O)(=O)CC2)no1	none
O=[N+]([O-])c1ccc(-c2ccc(-c3ccc([N+](=O)[O-])cc3)o2)cc1	none
c1ccc(-c2nc(-c3ccc(-c4ccon4)s3)no2)cc1	S1P1 ag 87
O=C(OC1CCSC1)c1cc(C(F)(F)F)cc(C(F)(F)F)c1 (stereo unspecified)	S1P1 ag 120
COC(=O)c1cc(Br)cc(Br)c1	none
Cc1nc(CO/N=C(/N)c2ccc(C(F)(F)F)cc2)cs1	none
COc1cc(C(=O)NC2CC(C)CC(C)(C)C2)cc(OC)c1OC (stereo unspecified)	S1P1 ag 109
COc1ccc(C2Nc3cc(Cl)ccc3O2)cc1 (stereo unspecified)	none
Nc1ccccc1C(=O)NCCCNC(=O)c1ccccc1N	none
O=c1c([N+](=O)[O-])c[nH]n(-c2ccccc2)c1=O	none
O=C(Oc1cccc2c1CCC2=O)c1ccccc1	none
CCOC(=O)C(O)(NC(=O)c1ccncc1)C(F)(F)F (stereo unspecified)	none

Compound activity deposited in PubChem by The Scripps Research Institute Molecular Screening Center.
